According to PubChem BioAssay (NCATS):
Results filed as inconclusive are left out. Active and inactive are the calls of the source. Unless noted, the call rests on the fitted dose curve; in most records, active means well fitted curve in either direction with a large enough effect (not every such curve was filed as active); inconclusive means small, poorly fitted or top-dose-only effect, or another doubt; inactive means flat fitted curve, though single readings scatter.

Legend:
[1] = biological target: Lysosomal acid glucosylceramidase (Homo sapiens) (UniProt P04062); test: Glucocerebrosidase-p2 (AID 348; in the data active means potency below about 10 µM; further: potency means the concentration at half of the fitted maximal effect); details: purified GBA, blue fluorogenic substrate, 40 min
Procedure, shortened: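 Compounds titrated from 0.6 nM upwards against 0.2 nM enzyme in pH 5.9 citric acid/KH2PO4, taurocholate, tween-20; blue fluorogenic substrate 80 uM, 40 min room temperature, stopped and read Ex 365/Em 440 for AC50.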

[2] = AP1 Signaling Pathway (AID 357); details: ME-180 AP-1-bla reporter, EGF-induced, beta-lactamase ratio, 5 h; at 7.69 µM (top of the series) unless noted;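 further: ME-180 reporter cells stimulated with EGF at its EC50 level; on the % scale 0 is the no-effect control and ±100 the full control effect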
Procedure, shortened: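 AP-1-bla ME-180 cells, Opti-MEM + 0.5% dialyzed FBS, plated overnight 37 °C. Cpd titration + EC50 EGF, 5 h 37 °C. CCF4 2.5 h RT; ex 405, em 460/530 ratio → %activity, AC50.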

[3] = NFAT Signaling Pathway (AID 444); details: Jurkat NFAT-bla M1, carbachol, beta-lactamase ratio, 5 h; at 7.69 µM (top of the series) unless noted;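 further: carbachol stimulus at about its EC50 of 1 µM final; on the % scale 0 is the no-effect control and ±100 the full control effect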
Procedure, shortened: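 Jurkat cells carrying an NFAT-driven β-lactamase reporter and co-transfected muscarinic M1 receptor were treated with compound plus carbachol (1 uM final, an EC50 level) for 5 h at 37 °C. CCF4 loading followed for 1 h at RT; 460/530 nm ratio gave %activity.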

[4] = Stat Signaling Pathway (AID 446); details: ME-180 SIE beta-lactamase reporter, IL-6 stimulated, 5 h; at 7.69 µM (top of the series) unless noted;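 further: ME-180 cervical cancer cells given 40 pM IL-6 alongside compound; SIE-controlled beta-lactamase reporter measured as 460/530 nm FRET emission ratio; on the % scale 0 is the no-effect control and ±100 the full control effect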
Procedure, shortened: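 ME-180 SIE-bla cells; overnight plating; cpd + IL-6 40 pM, 5 h, 37 C; LiveBLAzer 2.5 h RT; 460/530 nm emission ratio. Normalized to 300 pM IL-6 and 125 nM JAK inhibitor controls.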

[5] = biological target: Glucocorticoid receptor (Homo sapiens) (UniProt P04150); test: GR-GFP Redistribution (AID 450;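 active means compounds whose dose series gives a full or clear partial fitted curve of increased nuclear translocation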; further: potency means the concentration at half of the fitted maximal effect); details: U2OS GR-GFP nuclear translocation, laser cytometry, 2 h
[6] = biological target: Glucocorticoid receptor (Homo sapiens) (UniProt P04150); test: GR-EFC Redistribution (AID 451; calls by dose curve; further: potency means the concentration at half of the fitted maximal effect); details: CHO-K1 GR-EFC translocation, beta-gal luminescence, 2 h
Procedure, shortened: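 CHO-K1 cells stably expressing nuclear-localized β-gal enzyme acceptor and GR fused C-terminally to the enzyme donor fragment; ligand-driven nuclear translocation restores β-gal by complementation. Compounds titrated up to 46 uM final, 2 h at 37 °C; luminescence read.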

[7] = biological target: Mitogen-activated protein kinase 10 (Mus musculus) (UniProt Q61831); test: JNK3 AlphaScreen Assay (AID 530); details: JNK3 lysate, c-Jun phosphorylation; series mostly up to 11.4 µM;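 further: kinase came from lysate of stimulated human HepG2 cells; signal reports phosphorylation of biotinylated GST-cJun 1-79 at Ser73 with 10 µM ATP; on the % scale 0 is the no-effect control and ±100 the full control effect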
Procedure, shortened: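 Inhibitors reduce antibody binding to phosphorylated biotin-cJun, lowering AlphaScreen luminescence. Lysates from HepG2 cells pre-activated by IL-1beta plus TNF-alpha supplied JNK3; compounds were titrated.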

[8] = biological target: 3',5'-cyclic-AMP phosphodiesterase 4B (Homo sapiens) (UniProt Q07343); test: qHTS Assay for Inhibitors of PDE-IV (AID 607; active means well fitted activation curve with a large enough effect in the main read-out, with a control signal flat, not every such curve was filed as active; further: % of control where 0% means no effect); details: HEK293 ACTOne CNG channel cells, membrane potential fluorescence; series mostly up to 22.9 µM
Procedure, shortened: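 ACTOne HEK293 cells carry a modified cAMP-gated CNG channel and express endogenous PDE4; plated 1000 cells/well, compounds up to 22.9 uM final. Membrane-potential dye fluorescence (ex 535/em 590) was read; parental cells received 10 uM forskolin + 100 uM RO 20-1724.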

Chain of Lysosomal acid glucosylceramidase (Homo sapiens) (P04062 whole entry, looked up): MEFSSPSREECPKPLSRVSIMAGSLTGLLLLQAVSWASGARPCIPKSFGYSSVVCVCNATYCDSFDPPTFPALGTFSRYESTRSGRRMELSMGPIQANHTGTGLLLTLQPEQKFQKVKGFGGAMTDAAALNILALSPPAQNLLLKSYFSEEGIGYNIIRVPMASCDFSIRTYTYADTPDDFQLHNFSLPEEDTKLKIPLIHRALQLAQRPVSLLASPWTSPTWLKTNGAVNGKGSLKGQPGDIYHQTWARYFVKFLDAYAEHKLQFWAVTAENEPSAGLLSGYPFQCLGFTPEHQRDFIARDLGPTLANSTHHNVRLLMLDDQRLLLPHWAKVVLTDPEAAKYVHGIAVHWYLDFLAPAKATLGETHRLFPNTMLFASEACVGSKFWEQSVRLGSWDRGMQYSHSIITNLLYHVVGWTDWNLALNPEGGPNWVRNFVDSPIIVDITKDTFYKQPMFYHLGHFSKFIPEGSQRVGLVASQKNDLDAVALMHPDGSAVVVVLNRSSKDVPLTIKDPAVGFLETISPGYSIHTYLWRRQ
Chain of 3',5'-cyclic-AMP phosphodiesterase 4B (Homo sapiens) (Q07343 whole entry, looked up): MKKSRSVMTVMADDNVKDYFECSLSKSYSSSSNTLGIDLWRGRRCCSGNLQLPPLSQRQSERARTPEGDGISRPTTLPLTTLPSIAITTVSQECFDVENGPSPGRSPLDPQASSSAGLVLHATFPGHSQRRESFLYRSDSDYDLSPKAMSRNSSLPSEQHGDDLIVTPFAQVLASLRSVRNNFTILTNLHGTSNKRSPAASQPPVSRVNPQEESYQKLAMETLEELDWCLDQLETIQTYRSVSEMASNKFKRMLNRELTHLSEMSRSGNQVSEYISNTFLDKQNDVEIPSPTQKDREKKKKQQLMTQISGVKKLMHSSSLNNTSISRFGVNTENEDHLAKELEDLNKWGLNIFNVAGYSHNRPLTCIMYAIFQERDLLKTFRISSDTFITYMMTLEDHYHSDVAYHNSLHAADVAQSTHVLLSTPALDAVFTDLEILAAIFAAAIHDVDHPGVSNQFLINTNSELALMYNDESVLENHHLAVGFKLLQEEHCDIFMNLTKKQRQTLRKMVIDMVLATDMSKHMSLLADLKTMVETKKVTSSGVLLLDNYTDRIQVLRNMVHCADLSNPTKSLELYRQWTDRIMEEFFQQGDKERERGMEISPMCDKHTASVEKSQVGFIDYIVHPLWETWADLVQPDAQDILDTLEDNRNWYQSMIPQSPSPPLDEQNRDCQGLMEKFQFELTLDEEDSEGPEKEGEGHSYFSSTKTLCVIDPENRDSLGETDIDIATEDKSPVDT
Chain of Glucocorticoid receptor (Homo sapiens) (P04150 whole entry, looked up, the tested form may be a part): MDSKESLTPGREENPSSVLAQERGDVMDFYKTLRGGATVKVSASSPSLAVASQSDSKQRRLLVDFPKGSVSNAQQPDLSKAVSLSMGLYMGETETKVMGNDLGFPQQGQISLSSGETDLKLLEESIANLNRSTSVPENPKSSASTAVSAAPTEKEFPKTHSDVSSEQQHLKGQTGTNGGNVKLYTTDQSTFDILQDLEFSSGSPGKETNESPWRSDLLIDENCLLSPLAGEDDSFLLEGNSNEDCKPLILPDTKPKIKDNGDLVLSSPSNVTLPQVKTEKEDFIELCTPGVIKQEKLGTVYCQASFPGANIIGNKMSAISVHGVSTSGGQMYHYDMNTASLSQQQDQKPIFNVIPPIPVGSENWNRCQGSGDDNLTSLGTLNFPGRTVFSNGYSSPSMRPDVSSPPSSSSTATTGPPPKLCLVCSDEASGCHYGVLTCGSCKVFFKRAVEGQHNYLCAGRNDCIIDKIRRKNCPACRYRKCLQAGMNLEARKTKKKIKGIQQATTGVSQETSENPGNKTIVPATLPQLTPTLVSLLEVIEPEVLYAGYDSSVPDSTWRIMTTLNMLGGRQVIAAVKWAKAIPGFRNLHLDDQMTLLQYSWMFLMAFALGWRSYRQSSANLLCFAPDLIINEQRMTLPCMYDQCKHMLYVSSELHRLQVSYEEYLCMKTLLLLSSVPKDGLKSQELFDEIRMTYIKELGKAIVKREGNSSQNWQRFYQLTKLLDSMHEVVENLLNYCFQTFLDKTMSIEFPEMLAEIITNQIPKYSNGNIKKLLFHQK

CC(C)[C@H](Nc1ncnc2nc[nH]c12)C(=O)O
inactive: Potency [1] > 11.4 µM | activity change, negative = inhibition [2] 7.63% | activity change, negative = inhibition [3] -3.53% | activity, negative = inhibition [4] -3.88% | Potency [5] > 46 µM | Potency [6] > 9.22 µM | Potency [7] | Potency [8]

C[N+](C)(C)CC(=O)N/N=C\c1ccncc1
inactive: Potency [1] > 11.4 µM | activity change, negative = inhibition [2] -2.8% | activity change, negative = inhibition [3] 3.32% | activity, negative = inhibition [4] 8.79% | Potency [5] > 46 µM | Potency [6] > 9.22 µM | Potency [7] | Potency [8]

CN(C)CCCSc1nc2ccccc2[nH]1
inactive: Potency [1] > 11.4 µM | activity change, negative = inhibition [2] -0.00775% | activity change, negative = inhibition [3] -10.2% | activity, negative = inhibition [4] 3.11% | Potency [5] > 46 µM | Potency [6] > 9.22 µM | Potency [7] | Potency [8]

CCCS(=O)(=O)O
inactive: Potency [1] > 11.4 µM | activity change, negative = inhibition [2] -5.23% | activity change, negative = inhibition [3] 0.712% | activity, negative = inhibition [4] 4.08% | Potency [5] > 46 µM | Potency [6] > 9.22 µM | Potency [7] | Potency [8]

O=C(O)Cc1c[nH]c2ccc(F)cc12
inactive: Potency [1] > 11.4 µM | activity change, negative = inhibition [2] 0.0381% | activity change, negative = inhibition [3] 24.2% | activity, negative = inhibition [4] 5.52% | Potency [5] > 46 µM | Potency [6] > 9.22 µM | Potency [7] | Potency [8]

Cc1ncc(CSC(=N)N)n1Cc1ccccc1
inactive: Potency [1] > 11.4 µM | activity change, negative = inhibition [2] 6.64% | activity change, negative = inhibition [3] -15.5% | activity, negative = inhibition [4] 4.51% | Potency [5] > 46 µM | Potency [6] > 9.22 µM | Potency [7] | Potency [8]

CC[C@@H](c1ccc2cc(O)ccc2c1)C(C)(C)C(=O)O
inactive: Potency [1] > 11.4 µM | activity change, negative = inhibition [2] -1.38% | activity change, negative = inhibition [3] 8.96% | activity, negative = inhibition [4] 6.79% | Potency [5] > 46 µM | Potency [6] > 9.22 µM | Potency [7] | Potency [8]

CCC(=O)[C@@H](c1ccccc1)c1ccccn1
inactive: Potency [1] > 11.4 µM | activity change, negative = inhibition [2] 10.3% | activity change, negative = inhibition [3] -5.51% | activity, negative = inhibition [4] 0.735% | Potency [5] > 46 µM | Potency [6] > 9.22 µM | Potency [7] | Potency [8]

COc1ccc2c(c1)CCc1c(-c3noc4c3CCc3cc(OC)ccc3-4)noc1-2
inactive: Potency [1] > 11.4 µM | activity change, negative = inhibition [2] -10.7% | activity change, negative = inhibition [3] -3.27% | activity, negative = inhibition [4] 2.75% | Potency [5] > 46 µM | Potency [6] > 9.22 µM | Potency [7] | Potency [8]

NC(N)=NCCCC(=O)O
inactive: Potency [1] > 11.4 µM | activity change, negative = inhibition [2] -2.56% | activity change, negative = inhibition [3] 13.2% | activity, negative = inhibition [4] 4.79% | Potency [5] > 46 µM | Potency [6] > 9.22 µM | Potency [7] | Potency [8]

CNS(=O)(=O)c1ccccc1C(=N)c1ccccc1
inactive: Potency [1] > 11.4 µM | activity change, negative = inhibition [2] -4.6% | activity change, negative = inhibition [3] 1.97% | activity, negative = inhibition [4] 0.878% | Potency [5] > 46 µM | Potency [6] > 9.22 µM | Potency [7] | Potency [8]

Cn1c(=S)c2[nH]c(SCCN3C(=O)c4ccccc4C3=O)nc2n(C)c1=O
inactive: Potency [1] > 11.4 µM | activity change, negative = inhibition [2] 0.578% | activity change, negative = inhibition [3] -4.22% | activity, negative = inhibition [4] 2.07% | Potency [5] > 46 µM | Potency [6] > 9.22 µM | Potency [7] | Potency [8]

N[C@@H](CSc1nc2ccccn2c1[N+](=O)[O-])C(=O)O
inactive: Potency [1] > 11.4 µM | activity change, negative = inhibition [2] -2.33% | activity change, negative = inhibition [3] 9.56% | activity, negative = inhibition [4] -1.41% | Potency [5] > 46 µM | Potency [6] > 9.22 µM | Potency [7] | Potency [8]

Cc1ccc(S(=O)(=O)OCC(=O)O)cc1
inactive: Potency [1] > 11.4 µM | activity change, negative = inhibition [2] 2.36% | activity change, negative = inhibition [3] 4.54% | activity, negative = inhibition [4] 5.39% | Potency [5] > 46 µM | Potency [6] > 9.22 µM | Potency [7] | Potency [8]

Cc1ncc(CSc2ccccc2N)c(CO)c1O
inactive: Potency [1] > 11.4 µM | activity change, negative = inhibition [2] 6.48% | activity change, negative = inhibition [3] 1.52% | activity, negative = inhibition [4] -0.62% | Potency [5] > 46 µM | Potency [6] > 9.22 µM | Potency [7] | Potency [8]

CCc1ccc(CCC(=O)O)nc1
inactive: Potency [1] > 11.4 µM | activity change, negative = inhibition [2] 0.964% | activity change, negative = inhibition [3] -3.46% | activity, negative = inhibition [4] -13.2% | Potency [5] > 46 µM | Potency [6] > 9.22 µM | Potency [7] | Potency [8]

O=C(CSC1=NCCN1)c1ccccc1
inactive: Potency [1] > 11.4 µM | activity change, negative = inhibition [2] -0.79% | activity change, negative = inhibition [3] -8.06% | activity, negative = inhibition [4] -8.19% | Potency [5] > 46 µM | Potency [6] > 9.22 µM | Potency [7] | Potency [8]

CN(C)CCNc1nc2c(c(=O)n(C)c(=O)n2C)n1C
inactive: Potency [1] > 11.4 µM | activity change, negative = inhibition [2] -7.15% | activity change, negative = inhibition [3] 4.81% | activity, negative = inhibition [4] 9.47% | Potency [5] > 46 µM | Potency [6] > 9.22 µM | Potency [7] | Potency [8]

Cc1cc(=O)[nH]c(/N=C(\N)Nc2ccc(Cl)cc2)n1
inactive: Potency [1] > 11.4 µM | activity change, negative = inhibition [2] -8.26% | activity change, negative = inhibition [3] -9.44% | activity, negative = inhibition [4] -3.21% | Potency [5] > 46 µM | Potency [6] > 9.22 µM | Potency [7] | Potency [8]

NC(=S)N/N=C\c1c[nH]c2ccccc12
inactive: Potency [1] > 11.4 µM | activity change, negative = inhibition [2] 2.82% | activity change, negative = inhibition [3] -6% | activity, negative = inhibition [4] 13.8% | Potency [5] > 46 µM | Potency [6] > 9.22 µM | Potency [7] | Potency [8]

N#CCCn1c(=O)c(-c2cccc(C#N)c2)nc2cnc(Oc3ccccc3)nc21
inactive: Potency [1] > 11.4 µM | activity change, negative = inhibition [2] -17.5% | activity change, negative = inhibition [3] -7.09% | activity, negative = inhibition [4] -3.8% | Potency [5] > 9.22 µM | Potency [6] > 46 µM | Potency [7] | Potency [8]

C(=Nc1ccc2c(c1)Cc1ccccc1-2)c1ccccn1
inactive: Potency [1] > 11.4 µM | activity change, negative = inhibition [2] -0.541% | activity change, negative = inhibition [3] 1.45% | activity, negative = inhibition [4] 0.131% | Potency [5] > 46 µM | Potency [6] > 9.22 µM | Potency [7] | Potency [8]
